# Assay results from PubChem BioAssay AID1259422 (The Scripps Research Institute Molecular Screening Center, 2018).
# Out of some 640,000 compounds screened, about 9,300 (1.5%) were called active. The entries come from a sample that favours actives as a whole. Unmarked numbers belong to inactive results. No stated cut-off is given here; in the data, active means inhibition above about 32%; inactive means the rest.
# Test: TEAD-YAP interaction inhibition, primary screen, TEAD-YAP interaction inhibitor project, luminescence, HEK-TIYL cells (AID 1259422);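 further: 0% = median of test compound wells and 100% = reference inhibitor wells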
# Details: TEAD-Gal4/YAP UAS-luciferase luminescence, at 9.12 µM, active compounds read high
row,Compound,inhibition
1,COc1ccc(-c2nc(Nc3cc(OC)c(OC)c(OC)c3)c3[nH]cnc3n2)cc1,54% (active)
2,CCN(CC)C(=O)C1CCCN(c2nc(NC3CC3)c3ncn(-c4ccccc4)c3n2)C1 (stereo not given),9.83%
3,CN(C)C(=O)c1cc(CNCCCc2ccccc2)cc(NC(=O)c2ccccn2)c1,-3.43%
4,c1ccc(Nc2nc(Nc3ccc(N4CCOCC4)cc3)c3ncn(-c4ccccc4)c3n2)cc1,3.79%
5,CC(=O)Nc1ccc(Nc2nc(N3CCN(c4ccccn4)CC3)nc3c2ncn3-c2ccsc2)cc1,19.9%
6,O=C(NCC1CCCN(Cc2nc(-c3ccccc3)cs2)C1)c1cccs1 (stereo not given),9.19%
7,CCn1c(SCC(=O)N2CCc3ccccc32)nnc1-c1ccccc1,-0.23%
8,CCOC(=O)N/N=C/c1ccc(OS(=O)(=O)c2ccc(C)cc2)c(OC)c1,3.61%
9,CC(C)=NOC(=O)CCS(=O)(=O)c1nc(-c2cccs2)cc(C(F)(F)F)n1,-33.7%
10,CCc1nc2sc(C(c3ccc(F)cc3)N3CCCC3)c(O)n2n1 (stereo not given),-0.93%
11,COc1cc(Nc2cc(-c3nocc3-c3cnn(C)c3)ccn2)ccc1N1CCOCC1,15%
12,Cc1cc(N2CCOCC2)nc(SCC(=O)N2CCCC2)n1,5.97%
13,CC(C)n1cnc2c(NCCc3ccc(O)cc3)nc(Nc3cnccn3)nc21,36.5% (active)
14,O=c1cc(-c2ccccc2)[nH]c2nc(Cl)ccc12,50.5% (active)
15,COc1cccc(NC(=O)Cn2c3ccccc3c(=O)c3cc(Cl)ccc32)c1,1.55%
16,CCCc1c(C(=O)N[C@H]2C[C@H]3C(=O)N[C@@H](CSCc4ccccc4)C(=O)N3C2)cnn1-c1ccccc1,2.64%
17,Cc1ccc(-c2nc3cc(C(C)C)ccc3o2)cc1N,80.7% (active)
18,Cc1ccc(CN(C)Cc2c(C(=O)N3CCN(C4CCCCC4)CC3)nc3ccccn23)o1,-4.7%
19,OCCNCCCOc1ccc(I)cc1,15.9%
20,COc1ccc(CNC(=O)CC(C)C)cc1,-2.6%
21,O=C(NCCc1ccsc1)c1ccccc1Cl,46.4% (active)
22,COc1ccc(CCNC(=O)CSc2cn(C)c3ccccc23)cc1OC,-1.21%
23,CCCCNC(=O)C(=O)NCC1COc2ccccc2O1 (stereo not given),-0.58%

row,Compound,inhibition
1,CC(C)(C)C(=O)Nc1ccc(C(=O)Nc2nccs2)cc1,53.9% (active)
2,[O-][n+]1onc2c1CCc1[nH]c(-c3ccccc3)nc1-2,41.9% (active)
3,CCOC(=O)c1c(NC(=O)CSc2nnc(CNC(=O)c3cc(OC)cc(OC)c3)n2-c2cccc(C)c2)sc2c1CCCC2,3.65%
4,Fc1cccc(-c2nnc3ccc4cc(C(F)(F)F)ccc4n23)c1,-12.5%
5,Cc1ccc2nc(-c3ccc(NC(=O)CCl)cc3)sc2c1,32% (active)
6,O=C(/C=C/c1cccs1)N1CC[C@@H]2[C@H](CCCN2C(=O)c2ccc3[nH]ccc3c2)C1,-4%
7,COc1ccc(-c2coc3cc(OCCN4CCOCC4)ccc3c2=O)cc1OC,33% (active)
8,O=C(Nc1cccc(O)c1)c1cncc(Br)c1,-19.1%
9,N#Cc1c(-n2ncnc2-c2ccc3c(c2)OCO3)sc2c1CCCC2,-2.41%
10,O=C(NC1(c2ccc3c(c2)OCO3)CCCC1)c1cscn1,5.97%
11,CCCCCNC(=O)c1cc(C)nc2ccccc12,2.15%
12,CCCCNC(=O)C(=O)NCCC1CCCCN1S(=O)(=O)c1ccc(C)cc1 (stereo not given),50.6% (active)
13,O=C(O)CC1SC(=Nc2ccccc2)NC1=O (stereo not given),4.55%
14,CCN(CC)CCNC(=O)c1c(CSc2ccccc2)n(C)c2cc(Br)c(OC)cc12,6.43%
15,Cc1nc(N2CCN(c3ccccn3)CC2)c2c(C)c(C(=O)N3CCN(Cc4ccc5c(c4)OCO5)CC3)sc2n1,36.8% (active)
16,Cc1ccc(NC(=O)CSc2nc3cc4c(cc3cc2C#N)OCCO4)cc1,20.6%
17,CC(=O)Oc1cccc(N2C(=O)c3ccc(-c4nc5ccccc5o4)cc3C2=O)c1,-6.42%
18,COc1ccccc1NC(=O)c1oc2cccnc2c1NC(=O)c1ccc(Cl)cc1,-6.82%
19,Cc1ccc(C)c(N(Cc2ccccc2C)S(C)(=O)=O)c1,-3.99%
20,COc1ccc(/C=N/Nc2ncnc3nc[nH]c23)cc1OC,-5.99%
21,Cc1cc(/C=C2\Sc3ccccc3N2C)cc(C)[n+]1CCO,73.5% (active)
22,CCC(C(=O)NC(C)C)n1nc(C)c2sc3ccccc3c2c1=O (stereo not given),4.5%
23,COc1cccc(C(=O)Nc2nc(-c3ccc(C)c(C)c3)cs2)c1OC,-6.84%

row,Compound,inhibition
1,Cc1[nH]c2ccccc2c1C(Nc1nccs1)c1ccccc1O (stereo not given),2.06%
2,CNC(=O)c1ccc(Cl)c([N+](=O)[O-])c1,8.77%
3,Cc1nc2ccccc2n1CC(O)COc1ccc(N)cc1 (stereo not given),10.8%
4,COc1ccc(-c2cc(C(=O)Nc3sc(C)c(C)c3C#N)c3ccccc3n2)cc1OC,-0.22%
5,Cc1c(/C=N/NC(N)=S)c2ccccc2n1C,-7.34%
6,CN(C)C(=O)c1cc(-c2cn[nH]c2)ccc1NC(=O)OCc1ccccc1,-2.11%
7,CCCCNC(=O)NNC(=O)CSc1nc2ccccc2s1,9.84%
8,CCCOc1c(Cl)cc(/C=C/C(=O)O)cc1OC,4.32%
9,COc1ccc(Cl)cc1NC(=O)c1cnc(N2CCN(c3ncccn3)CC2)c2ccccc12,12.9%
10,COc1ccc(Cl)cc1Nc1nc(N2CCOCC2)c2ccccc2n1,15.6%
11,Cc1ccc(CCC(=O)Nc2ncc(Cc3cc(Cl)ccc3Cl)s2)o1,43.6% (active)
12,Cc1cccc(N2CCN(C(=O)Cn3ncc4c(=O)oc5ccccc5c43)CC2)c1C,63% (active)
13,Cc1ccc(Nc2nc(-c3ccccc3Cl)nc3ccccc23)cc1Cl,9.51%
14,CCOCC(=O)NCc1ccc2c(c1)cc(C)n2C,-6.23%
15,CCOC(=O)N1CCN(S(=O)(=O)c2ccc(C(=O)Nc3nc(-c4ccccc4)c(C)s3)cc2)CC1,-2.44%
16,N#Cc1ccccc1N=c1oc2ccccc2cc1-c1nc2ccccc2[nH]1,-44.7%
17,CCCCCCn1c(NNC=O)nc2c1c(=O)[nH]c(=O)n2C,5.98%
18,Cc1cc(=O)oc2c(OC(=O)c3cc4ccccc4o3)c(OC(=O)c3cc4ccccc4o3)ccc12,-3.97%
19,Clc1ccc(Cn2ncc3c(NCc4cccnc4)ncnc32)cc1,19.8%
20,O=C(O)C1CN(C(c2ccccc2)c2ccccc2)C1,3.68%
21,O=C(N/N=C/c1cccc2ccccc12)C(=O)N/N=C/c1cccc2ccccc12,0.24%
22,COc1cccc(N2C(=O)C3C4C=CC(C5CC45)C3C2=O)c1 (stereo not given),-3.66%
23,COc1ccc(/C=C2/SC(=O)N(CCCC(=O)Nc3ccc(C(=O)O)cc3)C2=O)cc1,80.5% (active)

row,Compound,inhibition
1,CN(c1ccc2nc3ccccc3c(=O)n2n1)C1CCCCC1,89.7% (active)
2,COC(=O)c1cnn2c(C(F)(F)F)cc(-c3ccc(Br)cc3)nc12,13.7%
3,CCc1ccccc1NC(=O)c1cc2ccccc2oc1=O,-2.07%
4,CCC(=O)Nc1ccc(NC(=O)COc2ccc(Br)cc2)cc1C,0.24%
5,Cn1c(SCC(=O)c2ccc3c(c2)OCO3)nnc1-c1cccs1,-1.64%
6,COC(=O)C1CCN(C(=O)c2ccc(Cl)c([N+](=O)[O-])c2)CC1,1.51%
7,CCOC(=O)c1ccc(Nc2c(-c3ccccc3)c(=O)c2=O)cc1,-7.89%
8,Cn1c2ccccc2n2cc(-c3ccc([N+](=O)[O-])cc3)nc12,-27.1%
9,O=C(O)c1ccc(NS(=O)(=O)c2cccc(C(F)(F)F)c2)cc1,0.38%
10,CC1=CN2C(=O)NC(C(F)(F)F)(C(F)(F)F)N=C2S1,-16.6%
11,CC(=O)Nc1ccc(Nc2nc(N3CCC(N4CCOCC4)CC3)nc3c2ncn3-c2ccccc2)cc1,5.05%
12,CC1CCN(C(=O)c2c[nH]c3ccc(S(=O)(=O)N(C)c4ccc(C(C)C)cc4)cc3c2=O)CC1,-1.81%
13,O=c1cnn(C2OC(CO)C(O)C2O)c(=O)[nH]1 (stereo not given),74.7% (active)
14,Cc1cc(NC(=O)COc2ccccc2Br)no1,-74.2%
15,COCCNc1cc(-c2ccc(F)cc2)nc(C)n1,-31.9%
16,O=C1c2ccccc2OCCN1Cc1ccc(F)cc1,-3.96%
17,COc1ccc(NS(=O)(=O)c2cc(NC(=O)CCCNC(N)=O)ccc2OC)cc1,5.83%
18,O=C(N/N=C/c1ccc2c(c1)OCO2)C12CC3CC(CC(C3)C1)C2,-46.5%
19,CC(=O)c1ccc(NC(=O)c2sc3nc4n(c(=O)c3c2C)CCCCC4)cc1,-3.85%
20,Cc1csc(NC(=O)c2ccc(I)cc2)n1,-17.9%
21,COc1ccccc1-n1nc(C(=O)N2CCN(c3ccccc3)CC2)c2ccccc2c1=O,0.45%
